Test results reported in PubChem BioAssay AID1159580 (chemical genetic matrix, 2015).
Where “and” joins values, the source holds several entries; their conditions need not be identical. Identical values can stand only once. About 2,000 (36%) of roughly 5,500 compounds were called active. Roughly 18% stayed inconclusive and do not appear here. No stated cut-off is given here; in the data, active means normalized growth mostly below about 0.91 (no sharp cut-off); inconclusive means no clear call, values can overlap the other calls; inactive means mostly above about 0.92. The list shows a part of the results.

Experiment: chemical genetic growth profiling, strain panel (AID 1159580);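 further: tested at 20 µM; growth read once vehicle control cultures reached saturation at 30 °C; 1 = growth at the plate median or of vehicle wells; lower values mean less growth of the strain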
Settings: S. cerevisiae deletion strains, growth OD

Measured: normalized growth

CNC(C)[C@@H]1CC[C@@H](N)[C@@H](OC2[C@@H](N)C[C@@H](N)[C@H](OC3OC[C@](C)(O)[C@H](NC)[C@H]3O)[C@H]2O)O1 (stereo partly drawn)
inactive: locus YAL013W, strain DEP1, active compounds read low 1.02 | locus YAL021C, strain ccr4, active compounds read low 1.02 | locus YAL026C, strain drs2, active compounds read low 0.997 | locus YAL030W, strain snc1, active compounds read low 0.998 | locus YBL061C, strain skt5, active compounds read low 0.977 | locus YBR009C, strain hhf1, active compounds read low 1.01 | locus YBR021W, strain FUR4, active compounds read low 1.02 | locus YBR023C, strain chs3, active compounds read low 0.988 | locus YBR171W, strain sec66, active compounds read low 0.986 | locus YBR229C, strain ROT2, active compounds read low 1.02 | locus YBR231C, strain swc5, active compounds read low 0.982 | locus YBR279W, strain paf1, active compounds read low 0.991 | locus YCL011C, strain gbp2, active compounds read low 1.01 | locus YCL016C, strain dcc1, active compounds read low 1 | locus YCL029C, strain bik1, active compounds read low 1.01 | locus YCL069W, strain vba3, active compounds read low 0.992 | locus YCR088W, strain abp1, active compounds read low 0.999 | locus YDL005C, strain med2, active compounds read low 0.98 | locus YDL035C, strain GPR1, active compounds read low 1.01 | locus YDL040C, strain nat1, active compounds read low 0.994 | locus YDL074C, strain BRE1, active compounds read low 1.03 | locus YDL101C, strain DUN1, active compounds read low 1.01 | locus YDL134C, strain PPH21, active compounds read low 1 | locus YDL185W, strain tfp1, active compounds read low 1.02 | locus YDL192W, strain arf1, active compounds read low 1.04 | locus YDR001C, strain nth1, active compounds read low 0.988 | locus YDR069C, strain doa4, active compounds read low 0.988 | locus YDR101C, strain arx1, active compounds read low 0.992 | locus YDR137W, strain rgp1, active compounds read low 1.01 | locus YDR150W, strain NUM1, active compounds read low 1.01 | locus YDR159W, strain sac3, active compounds read low 0.995 | locus YDR162C, strain NBP2, active compounds read low 1.01 | locus YDR195W, strain ref2 0.947 | locus YDR297W, strain sur2, active compounds read low 0.983 | locus YDR318W, strain mcm21, active compounds read low 1.02 | locus YDR334W, strain swr1, active compounds read low 0.98 | locus YDR335W, strain msn5, active compounds read low 0.98 | locus YDR388W, active compounds read low 1.01 | locus YDR392W, strain spt3, active compounds read low 1.03 | locus YDR502C, strain sam2, active compounds read low 1.05 | locus YEL003W, strain gim4, active compounds read low 0.975 | locus YEL037C, strain rad23, active compounds read low 0.995 | locus YEL061C, strain CIN8 (second series), active compounds read low 0.982 | locus YEL061C, strain CIN8, active compounds read low 1.02 | locus YER015W, strain faa2, active compounds read low 0.993 | locus YER016W, strain bim1, active compounds read low 0.979 | locus YER110C, active compounds read low 1.02 | locus YER111C, strain swi4, active compounds read low 0.976 | locus YER155C, strain BEM2 (second series), active compounds read low 0.997 | locus YER155C, strain BEM2, active compounds read low 1.01 | locus YER167W, strain BCK2, active compounds read low 1.01 | locus YFR010W, strain ubp6, active compounds read low 0.98 | locus YGL078C, strain dbp3, active compounds read low 1.02 | locus YGL086W, strain mad1, active compounds read low 1.01 | locus YGL167C, strain pmr1, active compounds read low 0.982 | locus YGL173C, strain kem1, active compounds read low 0.974 | locus YGL227W, strain vid30, active compounds read low 0.987 | locus YGL240W, strain doc1, active compounds read low 0.99 | locus YGL248W, strain PDE1, active compounds read low 1.01 | locus YGL253W, strain hxk2, active compounds read low 0.987 | locus YGR135W, strain pre9, active compounds read low 1.05 | locus YGR229C, strain SMI1, active compounds read low 1.01 | locus YGR252W, strain gcn5, active compounds read low 1.04 | locus YHR013C, strain ard1, active compounds read low 1.02 | locus YHR027C, strain rpn1, active compounds read low 1 | locus YHR030C, strain SLT2, active compounds read low 1.02 and 0.984 | locus YHR079C, strain IRE1 (second series), active compounds read low 1.02 | locus YHR079C, strain IRE1, active compounds read low 1.01 | locus YHR094C, strain hxt1, active compounds read low 1.01 | locus YHR129C, strain ARP1, active compounds read low 1 | locus YHR142W, strain chs7, active compounds read low 0.971 | locus YHR200W, strain rpn10, active compounds read low 1.03 | locus YIL066C, strain RNR3, active compounds read low 1.01 | locus YIL073C, strain SPO22, active compounds read low 1.04 | locus YIL125W, strain kgd1, active compounds read low 1.02 | locus YIR030C, strain dcg1, active compounds read low 1.03 | locus YJL092W, strain hpr5, active compounds read low 0.993 | locus YJL095W, strain BCK1 (second series), active compounds read low 0.993 | locus YJL095W, strain BCK1, active compounds read low 1.02 and 1 | locus YJL115W, strain asf1, active compounds read low 0.982 | locus YJL129C, strain trk1, active compounds read low 0.964 | locus YJL134W, strain LCB3, active compounds read low 1.02 | locus YJL154C, strain vps35, active compounds read low 0.999 | locus YJL164C, strain tpk1, active compounds read low 1.01 | locus YJL166W, strain qcr8, active compounds read low 0.984 | locus YJL168C, strain set2, active compounds read low 1.02 | locus YJL187C, strain SWE1 (second series), active compounds read low 1.01 | locus YJL187C, strain SWE1, active compounds read low 0.992 | locus YJR043C, strain POL32, active compounds read low 0.996 | locus YJR066W, strain TOR1, active compounds read low 0.999 | locus YJR075W, strain HOC1, active compounds read low 1.03 | locus YKL009W, strain mrt4, active compounds read low 1.01 | locus YKL068W, active compounds read low 1.01 | locus YKL085W, strain MDH1 (second series), active compounds read low 1.02 | locus YKL085W, strain MDH1, active compounds read low 1.02 | locus YKL160W, strain elf1, active compounds read low 0.977 | locus YKL190W, strain CNB1, active compounds read low 1.02 | locus YKR001C, strain vps1, active compounds read low 1.02 | locus YKR026C, strain gcn3, active compounds read low 1 | locus YKR091W, strain srl3, active compounds read low 0.986 | locus YLL001W, strain dnm1, active compounds read low 0.972 | locus YLL026W, active compounds read low 0.996 | locus YLL041C, strain sdh2, active compounds read low 0.995 | locus YLR027C, strain aat2, active compounds read low 0.991 | locus YLR039C, strain RIC1, active compounds read low 1.08 | locus YLR058C, strain SHM2, active compounds read low 1.03 | locus YLR102C, strain apc9, active compounds read low 1.03 | locus YLR113W, strain HOG1, active compounds read low 0.987 | locus YLR221C, strain rsa3, active compounds read low 0.99 | locus YLR258W, strain gsy2, active compounds read low 1 | locus YLR262C, strain YPT6 (second series), active compounds read low 0.977 | locus YLR262C, strain YPT6, active compounds read low 1.05 | locus YLR268W, strain sec22, active compounds read low 1.01 | locus YLR320W, strain mms22, active compounds read low 1 | locus YLR330W, strain CHS5, active compounds read low 1.01 | locus YLR342W, strain FKS1 (second series), active compounds read low 0.996 | locus YLR342W, strain FKS1, active compounds read low 0.977 | locus YLR357W, strain rsc2, active compounds read low 0.991 | locus YLR370C, strain arc18, active compounds read low 0.984 | locus YLR371W, strain rom2, active compounds read low 1.01 | locus YLR384C, strain iki3, active compounds read low 0.992 | locus YLR418C, strain cdc73, active compounds read low 1.02 | locus YML016C, strain PPZ1, active compounds read low 1.01 | locus YML032C, strain rad52, active compounds read low 1.02 | locus YML120C, strain ndi1, active compounds read low 0.996 | locus YML124C, strain tub3, active compounds read low 1.01 | locus YMR058W, strain fet3, active compounds read low 0.994 | locus YMR078C, strain ctf18, active compounds read low 1.02 | locus YMR125W, strain sto1, active compounds read low 0.979 | locus YMR129W, active compounds read low 1 | locus YMR205C, strain PFK2, active compounds read low 0.987 | locus YMR223W, strain ubp8, active compounds read low 1.04 | locus YMR231W, strain pep5, active compounds read low 0.988 | locus YMR263W, strain SAP30, active compounds read low 1.01 | locus YMR307W, strain GAS1, active compounds read low 1 | locus YNL067W, strain RPL9B, active compounds read low 1.02 | locus YNL071W, strain lat1, active compounds read low 0.996 | locus YNL153C, strain GIM3, active compounds read low 1.01 | locus YNL183C, strain NPR1, active compounds read low 0.97 | locus YNL209W, strain ssb2, active compounds read low 1 | locus YNL233W, strain BNI4, active compounds read low 1.01 | locus YNL248C, strain rpa49, active compounds read low 1.02 | locus YNL250W, strain rad50, active compounds read low 1.05 | locus YNL271C, strain bni1, active compounds read low 1.03 | locus YNL298W, strain CLA4, active compounds read low 1.02 | locus YNL307C, strain MCK1, active compounds read low 1.03 | locus YNL322C, strain KRE1 (second series), active compounds read low 0.988 | locus YNL322C, strain KRE1, active compounds read low 1.02 | locus YNR049C, strain mso1, active compounds read low 0.986 | locus YNR052C, strain pop2, active compounds read low 1.02 | locus YOL006C, strain TOP1, active compounds read low 1.06 | locus YOL012C, strain htz1 0.693 | locus YOL147C, strain pex11, active compounds read low 1.02 | locus YOR001W, strain rrp6, active compounds read low 0.985 | locus YOR061W, strain CKA2, active compounds read low 1.01 | locus YOR069W, strain VPS5, active compounds read low 1.01 | locus YOR070C, strain gyp1, active compounds read low 0.987 | locus YOR080W, strain dia2, active compounds read low 0.982 | locus YOR083W, strain WHI5, active compounds read low 0.977 | locus YOR106W, strain vam3, active compounds read low 0.983 | locus YOR136W, strain idh2, active compounds read low 1.02 | locus YOR144C, strain elg1, active compounds read low 1.01 | locus YOR184W, strain ser1, active compounds read low 1.03 | locus YOR231W, strain MKK1, active compounds read low 0.976 | locus YOR265W, strain rbl2, active compounds read low 0.987 | locus YOR270C, strain vph1, active compounds read low 0.996 | locus YOR290C, strain snf2, active compounds read low 1.01 | locus YOR316C, strain cot1, active compounds read low 1.02 | locus YPL051W, strain arl3, active compounds read low 0.982 | locus YPL078C, strain atp4, active compounds read low 0.973 | locus YPL106C, strain sse1, active compounds read low 1 | locus YPL240C, strain hsp82, active compounds read low 0.99 | locus YPL256C, strain CLN2, active compounds read low 0.988 | locus YPR119W, strain clb2, active compounds read low 1.03 | locus YPR141C, strain kar3, active compounds read low 1.02 | locus YPR163C, strain tif3, active compounds read low 1.02 | locus YPR167C, strain met16, active compounds read low 1.02 | strain wtn01, active compounds read low 1.01
